Reference: PubChem BioAssay AID1159580 (chemical genetic matrix, 2015)
In all, about 5,500 compounds went through this assay and about 2,000 (36%) were called active. About 18% were inconclusive and are not listed. No stated cut-off is given here; in the data, active means normalized growth mostly below about 0.91 (no sharp cut-off); inconclusive means no clear call, values can overlap the other calls; inactive means mostly above about 0.92. This is one part of the list.

Assay: chemical genetic growth profiling, strain panel (AID 1159580);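 further: tested at 20 µM; growth read once vehicle control cultures reached saturation at 30 °C; 1 = growth at the plate median or of vehicle wells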
Details: growth OD

Measured: normalized growth

CC(=O)/C=C\[C@@H]1[C@@]2(C)CCCC(C)(C)C2CC[C@@]1(C)O (some centres not stated)
inactive: S. cerevisiae deletion strains, locus YJR075W, strain HOC1, stronger effect = lower value 0.982 | S. cerevisiae deletion strains, locus YKL009W, strain mrt4, stronger effect = lower value 0.97 | S. cerevisiae deletion strains, locus YKL068W, stronger effect = lower value 0.984 | S. cerevisiae deletion strains, locus YKL085W, strain MDH1 (second series), stronger effect = lower value 0.977 | S. cerevisiae deletion strains, locus YKL085W, strain MDH1, stronger effect = lower value 0.977 | S. cerevisiae deletion strains, locus YKL160W, strain elf1, stronger effect = lower value 0.963 | S. cerevisiae deletion strains, locus YKL190W, strain CNB1, stronger effect = lower value 0.964 | S. cerevisiae deletion strains, locus YKR001C, strain vps1, stronger effect = lower value 0.975 | S. cerevisiae deletion strains, locus YKR026C, strain gcn3, stronger effect = lower value 0.979 | S. cerevisiae deletion strains, locus YKR091W, strain srl3, stronger effect = lower value 0.975 | S. cerevisiae deletion strains, locus YLL001W, strain dnm1, stronger effect = lower value 1.01 | S. cerevisiae deletion strains, locus YLL026W, stronger effect = lower value 0.991 | S. cerevisiae deletion strains, locus YLL041C, strain sdh2, stronger effect = lower value 0.968 | S. cerevisiae deletion strains, locus YLR027C, strain aat2, stronger effect = lower value 0.982 | S. cerevisiae deletion strains, locus YLR039C, strain RIC1, stronger effect = lower value 0.846 | S. cerevisiae deletion strains, locus YLR058C, strain SHM2, stronger effect = lower value 0.958 | S. cerevisiae deletion strains, locus YLR102C, strain apc9, stronger effect = lower value 0.973 | S. cerevisiae deletion strains, locus YLR113W, strain HOG1, stronger effect = lower value 0.951 | S. cerevisiae deletion strains, locus YLR221C, strain rsa3, stronger effect = lower value 1.01 | S. cerevisiae deletion strains, locus YLR258W, strain gsy2, stronger effect = lower value 0.981 | S. cerevisiae deletion strains, locus YLR262C, strain YPT6 (second series), stronger effect = lower value 0.939 | S. cerevisiae deletion strains, locus YLR262C, strain YPT6, stronger effect = lower value 0.843 | S. cerevisiae deletion strains, locus YLR268W, strain sec22, stronger effect = lower value 0.923 | S. cerevisiae deletion strains, locus YLR320W, strain mms22, stronger effect = lower value 1.01 | S. cerevisiae deletion strains, locus YLR330W, strain CHS5, stronger effect = lower value 0.974 | S. cerevisiae deletion strains, locus YLR342W, strain FKS1 (second series), stronger effect = lower value 0.957 | S. cerevisiae deletion strains, locus YLR342W, strain FKS1, stronger effect = lower value 0.968 | S. cerevisiae deletion strains, locus YLR357W, strain rsc2, stronger effect = lower value 0.998 | S. cerevisiae deletion strains, locus YLR370C, strain arc18, stronger effect = lower value 0.964 | S. cerevisiae deletion strains, locus YLR371W, strain rom2, stronger effect = lower value 1 | S. cerevisiae deletion strains, locus YLR384C, strain iki3, stronger effect = lower value 0.973 | S. cerevisiae deletion strains, locus YML016C, strain PPZ1, stronger effect = lower value 0.964 | S. cerevisiae deletion strains, locus YML032C, strain rad52, stronger effect = lower value 1.02 | S. cerevisiae deletion strains, locus YML120C, strain ndi1, stronger effect = lower value 0.971 | S. cerevisiae deletion strains, locus YML124C, strain tub3, stronger effect = lower value 0.979 | S. cerevisiae deletion strains, locus YMR058W, strain fet3, stronger effect = lower value 0.968 | S. cerevisiae deletion strains, locus YMR078C, strain ctf18, stronger effect = lower value 0.975 | S. cerevisiae deletion strains, locus YMR125W, strain sto1, stronger effect = lower value 0.958 | S. cerevisiae deletion strains, locus YMR129W, stronger effect = lower value 0.96 | S. cerevisiae deletion strains, locus YMR205C, strain PFK2, stronger effect = lower value 0.926 | S. cerevisiae deletion strains, locus YMR223W, strain ubp8, stronger effect = lower value 1.01 | S. cerevisiae deletion strains, locus YMR231W, strain pep5, stronger effect = lower value 0.972 | S. cerevisiae deletion strains, locus YMR263W, strain SAP30, stronger effect = lower value 0.947 | S. cerevisiae deletion strains, locus YMR307W, strain GAS1, stronger effect = lower value 1.08 | S. cerevisiae deletion strains, locus YNL067W, strain RPL9B, stronger effect = lower value 0.957 | S. cerevisiae deletion strains, locus YNL071W, strain lat1, stronger effect = lower value 0.961 | S. cerevisiae deletion strains, locus YNL128W, strain TEP1, stronger effect = lower value 0.927 | S. cerevisiae deletion strains, locus YNL153C, strain GIM3, stronger effect = lower value 0.951 | S. cerevisiae deletion strains, locus YNL183C, strain NPR1, stronger effect = lower value 0.947 | S. cerevisiae deletion strains, locus YNL209W, strain ssb2, stronger effect = lower value 0.986 | S. cerevisiae deletion strains, locus YNL233W, strain BNI4, stronger effect = lower value 0.942 | S. cerevisiae deletion strains, locus YNL248C, strain rpa49, stronger effect = lower value 0.952 | S. cerevisiae deletion strains, locus YNL250W, strain rad50, stronger effect = lower value 0.99 | S. cerevisiae deletion strains, locus YNL271C, strain bni1, stronger effect = lower value 0.991 | S. cerevisiae deletion strains, locus YNL298W, strain CLA4, stronger effect = lower value 0.984 | S. cerevisiae deletion strains, locus YNL307C, strain MCK1, stronger effect = lower value 0.948 | S. cerevisiae deletion strains, locus YNL322C, strain KRE1 (second series), stronger effect = lower value 0.989 | S. cerevisiae deletion strains, locus YNL322C, strain KRE1, stronger effect = lower value 0.965 | S. cerevisiae deletion strains, locus YNR049C, strain mso1, stronger effect = lower value 0.98 | S. cerevisiae deletion strains, locus YNR052C, strain pop2, stronger effect = lower value 0.98 | S. cerevisiae deletion strains, locus YOL006C, strain TOP1, stronger effect = lower value 0.867 | S. cerevisiae deletion strains, locus YOL012C, strain htz1 0.968 | S. cerevisiae deletion strains, locus YOL147C, strain pex11, stronger effect = lower value 0.987 | S. cerevisiae deletion strains, locus YOR001W, strain rrp6, stronger effect = lower value 0.95 | S. cerevisiae deletion strains, locus YOR061W, strain CKA2, stronger effect = lower value 0.944 | S. cerevisiae deletion strains, locus YOR069W, strain VPS5, stronger effect = lower value 0.977 | S. cerevisiae deletion strains, locus YOR070C, strain gyp1, stronger effect = lower value 0.968 | S. cerevisiae deletion strains, locus YOR080W, strain dia2, stronger effect = lower value 0.978 | S. cerevisiae deletion strains, locus YOR083W, strain WHI5, stronger effect = lower value 1.03 | S. cerevisiae deletion strains, locus YOR106W, strain vam3, stronger effect = lower value 0.982 | S. cerevisiae deletion strains, locus YOR136W, strain idh2, stronger effect = lower value 0.996 | S. cerevisiae deletion strains, locus YOR144C, strain elg1, stronger effect = lower value 0.97 | S. cerevisiae deletion strains, locus YOR184W, strain ser1, stronger effect = lower value 0.993 | S. cerevisiae deletion strains, locus YOR231W, strain MKK1, stronger effect = lower value 0.964 | S. cerevisiae deletion strains, locus YOR265W, strain rbl2, stronger effect = lower value 0.979 | S. cerevisiae deletion strains, locus YOR270C, strain vph1, stronger effect = lower value 0.909 | S. cerevisiae deletion strains, locus YOR290C, strain snf2, stronger effect = lower value 0.974 | S. cerevisiae deletion strains, locus YOR316C, strain cot1, stronger effect = lower value 0.977 | S. cerevisiae deletion strains, locus YPL051W, strain arl3, stronger effect = lower value 0.986 | S. cerevisiae deletion strains, locus YPL055C, strain LGE1, stronger effect = lower value 0.866 | S. cerevisiae deletion strains, locus YPL078C, strain atp4, stronger effect = lower value 0.97 | S. cerevisiae deletion strains, locus YPL106C, strain sse1, stronger effect = lower value 1.02 | S. cerevisiae deletion strains, locus YPL240C, strain hsp82, stronger effect = lower value 0.98 | S. cerevisiae deletion strains, locus YPL241C, strain CIN2, stronger effect = lower value 0.968 | S. cerevisiae deletion strains, locus YPL256C, strain CLN2, stronger effect = lower value 0.979 | S. cerevisiae deletion strains, locus YPR119W, strain clb2, stronger effect = lower value 0.985 | S. cerevisiae deletion strains, locus YPR141C, strain kar3, stronger effect = lower value 0.975 | S. cerevisiae deletion strains, locus YPR163C, strain tif3, stronger effect = lower value 0.973 | S. cerevisiae deletion strains, locus YPR167C, strain met16, stronger effect = lower value 0.971 | S. cerevisiae deletion strains, strain wtn01, stronger effect = lower value 0.94 | S. cerevisiae strains, strain wild type, stronger effect = lower value 0.967
active: S. cerevisiae deletion strains, locus YLR418C, strain cdc73, stronger effect = lower value 0.838
